Shown are actives, neighbours in structure and some others; about 11% of the full set was active somewhere.
L3MBTL1 block: qHTS Assay for the Inhibitors of L3MBTL1; AlphaScreen L3MBTL1–H3K9me1 peptide binding; Lethal(3)malignant brain tumor-like protein 1 (Homo sapiens), Q9Y468; actives 0.66% (n = 230,000); Potency, µM (doses to about 57.1 µM), without a hit: at the highest dose activity, negative = inhibition, hits mostly inhibitors; note: % is set by controls: 0 for no effect and ±100 for the full control effect; nearly all actives have a fitted effect of over 60% in size
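AlphaScreen assay: L3MBTL1 (50 nM final) was preincubated 30 min at room temperature with biotinylated H3(1-15)K9me1 peptide (75 nM final), then 30 min with library compounds; streptavidin donor and nickel chelate acceptor beads (10 ug/mL final) added, 30 min dark.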
HP1b chromo inh: HTS for Inhibitors of HP1-beta Chromodomain Interactions with Methylated Histone Tails | Potency, µM (doses to about 114 µM), for inactives: at the top dose activity change, negative = inhibition, hits mostly inhibitors | AID 540317, 2011 | actives 0.56% (n = 390,000) | Chromobox protein homolog 1 (Homo sapiens), P83916 | AlphaScreen HP1-beta / biotin-H3K9me3 peptide binding; note: nearly all actives have a fitted effect of over 70% in size
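HP1-beta protein (50 nM final) preincubated 30 min at room temperature with biotinylated H3(1-18)K9me3 peptide (50 nM) in PBS pH 7.4, 0.01% Tween-20, then compound added for 30 min. AlphaScreen streptavidin donor/nickel chelate acceptor beads (10 ug/mL final), 30 min dark, luminescence read.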
JMJD2A Tudor: qHTS Assay for Inhibitors of JMJD2A-Tudor Domain. Lysine-specific demethylase 4A (Homo sapiens), O75164. AlphaScreen JMJD2A-Tudor / H3K4me3 peptide binding. Potency, µM (doses to about 114 µM), for the others: top-dose activity change, negative = inhibition, usual class: inhibitors. actives 4.4% (n = 390,000). AID 504339, 2011; note: % is set by controls: 0 for no effect and ±100 for the full control effect; nearly all actives have a fitted effect of over 50% in size
Target sequence (O75164 whole entry, looked up, the tested form may be a part): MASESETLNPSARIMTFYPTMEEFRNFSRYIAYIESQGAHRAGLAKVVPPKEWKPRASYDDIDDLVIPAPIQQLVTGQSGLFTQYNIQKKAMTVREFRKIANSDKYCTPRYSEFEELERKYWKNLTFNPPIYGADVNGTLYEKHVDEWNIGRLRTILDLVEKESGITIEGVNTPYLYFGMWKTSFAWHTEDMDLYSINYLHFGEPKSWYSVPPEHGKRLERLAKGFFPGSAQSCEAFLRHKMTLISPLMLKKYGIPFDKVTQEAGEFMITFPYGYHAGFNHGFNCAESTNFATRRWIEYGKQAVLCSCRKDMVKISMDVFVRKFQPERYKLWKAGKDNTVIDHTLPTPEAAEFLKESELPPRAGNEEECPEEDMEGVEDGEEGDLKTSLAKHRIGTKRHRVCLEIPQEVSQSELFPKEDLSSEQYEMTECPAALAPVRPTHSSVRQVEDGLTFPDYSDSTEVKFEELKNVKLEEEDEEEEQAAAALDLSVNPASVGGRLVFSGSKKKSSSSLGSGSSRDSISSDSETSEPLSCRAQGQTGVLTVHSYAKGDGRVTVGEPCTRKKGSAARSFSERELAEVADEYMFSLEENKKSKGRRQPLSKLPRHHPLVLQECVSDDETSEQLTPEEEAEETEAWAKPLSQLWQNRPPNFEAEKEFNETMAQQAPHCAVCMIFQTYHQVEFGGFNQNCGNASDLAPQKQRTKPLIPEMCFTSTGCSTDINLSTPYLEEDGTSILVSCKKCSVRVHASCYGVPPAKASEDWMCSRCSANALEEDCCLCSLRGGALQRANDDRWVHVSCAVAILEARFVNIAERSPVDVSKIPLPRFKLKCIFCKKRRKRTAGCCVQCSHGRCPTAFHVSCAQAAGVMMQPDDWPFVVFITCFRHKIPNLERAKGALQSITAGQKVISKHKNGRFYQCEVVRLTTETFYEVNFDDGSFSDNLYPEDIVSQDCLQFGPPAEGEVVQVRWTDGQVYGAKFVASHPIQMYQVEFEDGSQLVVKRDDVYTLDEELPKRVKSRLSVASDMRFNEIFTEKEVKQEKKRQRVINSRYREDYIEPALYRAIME
G9a inh: qHTS Assay for Inhibitors of Histone Lysine Methyltransferase G9a; AID 504332, 2011; actives 8.8% (n = 350,000); G9a H3K9 monomethylation, AlphaScreen, 2 h; Potency, µM (series often up to 102 µM), inactives show top-dose activity, negative = inhibition, most hits filed as inhibitors; note: % is set by controls: 0 for no effect and ±100 for the full control effect; nearly all actives have a fitted effect of over 75% in size
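G9a (20 nM) preincubated 15 min RT with compounds, then 500 nM biotinylated H3K9 peptide and 20 uM SAM added; 2 h RT reaction. Monomethyl-H3K9 product detected by AlphaScreen with anti-H3K9me1 antibody, streptavidin donor and anti-rabbit IgG acceptor beads.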
BAZ2B inh: qHTS Assay for Inhibitors of BAZ2B. actives 4.4% (n = 360,000). Bromodomain adjacent to zinc finger domain protein 2B (Homo sapiens), Q9UIF8. AlphaScreen BAZ2B-H3K14Ac peptide displacement. Potency, µM (highest dose often 114 µM), for the others: at the top dose activity change, negative = inhibition, hits mostly inhibitors; note: % is set by controls: 0 for no effect and ±100 for the full control effect; nearly all actives have a fitted effect of over 60% in size
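AlphaScreen displacement of biotin-H3(5-23)K14Ac peptide (50 nM final) from BAZ2B (50 nM final) in PBS pH 7.4, 0.01% Tween-20; complex preformed 30 min RT, then compounds (top 110 uM) 30 min RT, beads 20 min dark.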
An asterisk follows results filed as active; ? = inconclusive; nt = not tested or not shown; [ ] = another dose, or the depositor's remark. Calls come from the whole dose curve; as a rule, active = well fitted inhibition curve with a large enough effect; inconclusive = small, poorly fitted or top-dose-only effect; inactive = no such curve, though single readings can be large or run the other way. Potency is the fitted concentration of half-maximal effect.

SMILES	L3MBTL1 block	HP1b chromo inh	JMJD2A Tudor	G9a inh	BAZ2B inh
CNC(=O)COC(=O)c1ccc(-c2nc3ccccc3s2)s1	nt	10.5%	-2.8%	?	3.3%
O=C(O)CCC(=O)NCCC1=c2ccccc2=N/C1=C\c1c(O)n(Cc2ccc(F)cc2)c(=S)[nH]c1=O	-21.0%	31.6µM*	31.6µM*	nt	31.6µM*
COc1ccc(CCNCc2c(OC)ccc3ccccc23)cc1	nt	?	22.4µM*	14.1µM*	35.5µM*
O=C1NC(=O)C(=Cc2ccc(-c3ccc(Cl)cc3)o2)C(=O)N1	11.6%	13.9%	?	6.31µM*	?
CCCC1COC(Cn2cncn2)(c2ccc(Cl)cc2Cl)O1 (stereo unspecified)	1.3%	47.6%	-18.3%[57.1 µM]	-6.9%	-36.8%
CCC(C)(C)NC(=O)C(NS(=O)(=O)c1cccs1)c1ccccc1 (stereo unspecified)	nt	27.5%	-5.1%	-9.1%	4.6%
Cc1cc(/C=C2\C(=O)NC(=O)N(c3ccc(F)cc3)C2=O)c(C)n1-c1ccc(C(=O)O)cc1	?	11.1%	-21.3%	nt	?
O=c1[nH]c(=O)n([C@H]2C[C@@H](O)[C@@H](CO)O2)cc1C=CBr	nt	nt	nt	40.5%[59 µM]	nt
CCCCCC1(C(C)C)C(=O)NC(=S)NC1=O	nt	37.4%	-4.2%	nt	nt
Cc1ccc(OCC(=O)Nc2ccc(Cl)cc2C(=O)c2ccccc2)cc1C	nt	32.4%	1.0%	-30.0%[59 µM]	1.1%
O=C(NCc1ccc(Cl)cc1)C1CCCN(C(=O)c2cnn(-c3ccc(F)cc3)c2-n2cccc2)C1 (stereo unspecified)	nt	18.2%	-36.6%	?	-26.2%
CCN1C(=O)C(=Cc2ccc(N3CCOCC3)o2)C(=O)N(CC)C1=S	-6.2%	-8.0%	-34.2%	nt	39.8µM*
O=C1C=C2C=CC3C[C@@]2(O1)C1CCCCN31 (stereo partly specified)	nt	nt	nt	-38.0%[2.33 µM]	nt
COc1ccc(-c2n(-c3ccccn3)c3ccccc3[n+]2-c2ccccn2)cc1	nt	30.3%	2.7%	3.16µM*	3.6%
CC(C)CNC(=O)c1c(N)n(Cc2ccco2)c2nc3ccccc3nc12	nt	50.2%	-7.2%	44.7µM*	21.2%
O=C(O)Cc1ccccc1	nt	nt	nt	18.9%[59 µM]	nt
CN1/C(=C\C=C\C2=[N+](C)c3ccc4ccccc4c3C2(C)C)C(C)(C)c2ccccc21	15.8µM*	nt	nt	10µM*	4.47µM*
Cc1cc(N2CCCCC2)ccc1C=C1C(=O)N(C)C(=S)N(C)C1=O	-17.7%	?	?	15.8µM*	35.5µM*
C=CCN1C(=O)/C(=C\c2ccc(N3CCOCC3)o2)C(=O)NC1=S	-6.8%	0.9%	-9.3%	8.91µM*	0.9%
CN1C(=O)/C(=C\c2ccc(N3CCCCC3)o2)C(=O)NC1=S	-7.9%	-3.0%	-21.4%	31.6µM*	-24.5%
CC1CCc2cc(F)cc3c(=O)c(C(=O)O)cn1c23 (stereo unspecified)	5.8%	-1.7%	?	8.91µM*	56.2µM*
CNC(=O)OCc1n(C)cc[n+]1C	9.4%	9.8%	-3.4%	6.31µM*	?
CC(=O)Nc1ccc(Nc2c(CCC(C)C)c(C)c(C#N)c3nc4ccccc4n23)cc1	nt	39.6%	-13.8%	-29.5%[59 µM]	0.0%
COc1cccc(CCNCc2ccc(SC)cc2)c1	4.0%	?	25.1µM*	3.16µM*	50.1µM*
O=C(c1ccc2c(c1)N(Cc1ccccc1)CCS2)N1CCC2(CC1)OCCO2	nt	8.5%	?	?	?
CCN(CC)c1ccc(NC(=O)c2cccc(C)c2)cc1S(=O)(=O)Nc1ccccc1OC	0.6%	?	?	3.55µM*	-36.9%

Source: PubChem (National Center for Advancing Translational Sciences (NCATS))
